Source: PubChem BioAssay AID1626 (SRMLSC, 2009)
The whole screen tested about 220,000 compounds, of which about 2,000 (0.91%) were called active. Inconclusive results (about 2%) are left out. These entries were drawn from the full list. Results with a measured potency or affinity are listed apart. A number with no mark means an inactive call. Cut-off read from the data, not from the text of the source: inconclusive = inhibition above about 80% without an active follow-up result; inactive = below that; test concentration not stated here.

Assay: M. tuberculosis H37Rv growth inhibitors, H37Rv strain (AID 1626);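 note: bacteria incubated seven days before Alamar blue readout; 0% = bacteria only wells and 100% = bacteria with antibiotic wells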
Conditions: hits give high values, concentration not given here

With `CCOC(=O)c1cc(-c2ccccc2)nn1-c1ccccn1` as the compound, how does the inhibition read?
Its inhibition is -4.13%.

Which inhibition does the source give for `C#CCOCCOCCOCCNc1nc(N2CCOCC2)nc(N2CCN(C(=O)Cn3cc(CCCN=C(N)N)nn3)CC2)n1` here?
The inhibition was -13.8%.

For `CCN(CC)C(=O)c1cc2c(=O)c3cc(F)ccc3oc2nc1C`, which inhibition is on record?
The inhibition was 1.36%.

For `Cc1ccc(Nc2nc3ccccc3n3nnnc23)cc1`, which inhibition is on record?
Its inhibition is -0.03%.

With `CCC(=O)c1ccc(O)cc1` as the compound, how does the inhibition read?
The inhibition was 14.2%.

For `CCCCC(=O)c1ccc(O)cc1O`, which inhibition is on record?
Its inhibition is 77%.

With `CCCCCCCC(=O)N/N=C(\C)c1ccc(O)cc1O` as the compound, how does the inhibition read?
Its inhibition is 11.6%.

With `O=C(CCO)c1ccc(O)cc1` as the compound, how does the inhibition read?
The inhibition was 12.1%.

Which inhibition does the source give for `O=C(NCc1ccc(Cl)cc1)c1noc2c1CCCCC2` here?
Its inhibition is 4.19%.

With `COc1ccc(NC2=CC(=O)CC(c3ccccc3)C2)cc1` (stereo not given) as the compound, how does the inhibition read?
Its inhibition is -3.06%.

With `O=C(O)CC(CC(=O)Nc1ccc(F)c(Cl)c1)c1ccc(Cl)cc1Cl` (stereo not given) as the compound, how does the inhibition read?
Its inhibition is -8.97%.

For `NNC(=O)C(Cc1ccccc1)NC(=O)OCc1ccccc1` (stereo not given), which inhibition is on record?
The inhibition was 3.92%.

For `O=C(Nc1ccc(Cl)c(Cl)c1)c1ccc(Cl)c(Cl)c1`, which inhibition is on record?
Its inhibition is 2.4%.

Which inhibition does the source give for `Clc1ccc(C2=NCCN2)cc1` here?
The inhibition was 4.97%.

Which inhibition does the source give for `CCCN1C(=O)c2cc(C(=O)NCc3cccs3)ccc2C1O` (stereo not given) here?
The inhibition was -13.3%.

For `O=C(Nc1ccc(F)c(Cl)c1)C1CC(=O)n2c(nc3ccccc32)N1` (stereo not given), which inhibition is on record?
The inhibition was -5.64%.

For `Cc1ccc(/C=N/N2CCN(c3ccccc3)CC2)cc1`, which inhibition is on record?
Its inhibition is -2.14%.

For `O=c1cc(-c2cccs2)oc2ccc(Cl)cc12`, which inhibition is on record?
The inhibition was -2.31%.

With `O=c1c(O)c(-c2cccs2)oc2ccccc12` as the compound, how does the inhibition read?
Its inhibition is -4%.

For `Cc1cc(C(=O)NNS(=O)(=O)c2cccc(Cl)c2)nn1C(C)(C)C`, which inhibition is on record?
Its inhibition is 2.6%.

With `CC(C)(C)NC(=O)Cn1c(Cl)nc2ccccc21` as the compound, how does the inhibition read?
Its inhibition is -2.82%.

Which inhibition does the source give for `Fc1cccc(-c2csc(-c3ccno3)n2)c1` here?
Its inhibition is 0.3%.

For `Nc1nc(-c2ccc3ccccc3c2)cs1`, which inhibition is on record?
Its inhibition is 67.7%.

For `COc1ccc(-c2csc(N)n2)cc1`, which inhibition is on record?
Its inhibition is 84.2%.

With `CC(=O)Nc1cccc(-c2csc(N)n2)c1` as the compound, how does the inhibition read?
Its inhibition is 1.85%.

With `Nc1nc(-c2ccc(-c3ccccc3)cc2)cs1` as the compound, how does the inhibition read?
Its inhibition is -0.75%.

With `Cc1ccc(OCc2csc(N)n2)cc1` as the compound, how does the inhibition read?
Its inhibition is 2.65%.

Which inhibition does the source give for `Nc1nc(-c2ccccc2)cs1` here?
The inhibition was 56.7%.

With `COc1ccc(OCc2csc(N)n2)cc1` as the compound, how does the inhibition read?
Its inhibition is -2.49%.

Which inhibition does the source give for `CCCCOc1ccc(NC(=O)C(=O)NCCC2=CCCCC2)cc1` here?
The inhibition was -6%.

With `Cc1ccc(NC2=NC3(CCCC3)N=C(N)N2)c(C)c1` as the compound, how does the inhibition read?
The inhibition was -0.52%.

For `CCC1CCCCN1C(=O)CSc1nnc(CNC(=O)COc2ccc(Cl)cc2)o1` (stereo not given), which inhibition is on record?
The inhibition was 0.62%.

Which inhibition does the source give for `CC(=O)Nc1ccc(C(=O)NCC(=O)OCc2ccccc2F)cc1` here?
The inhibition was 8.24%.

Which inhibition does the source give for `C=CCNC(=O)c1sc(-c2ccccc2)nc1C` here?
Its inhibition is -4.4%.

Which inhibition does the source give for `COCCn1c(SCC(=O)N2CCN(c3ccccc3)CC2)nc2c(c1=O)SC(C)C2` (stereo not given) here?
The inhibition was -6.25%.

For `O=C(COC(=O)c1cccs1)NCC1CCCO1` (stereo not given), which inhibition is on record?
The inhibition was -10.3%.

Which inhibition does the source give for `COC(=O)Nc1ccc(S(=O)(=O)NCc2ccccn2)cc1` here?
The inhibition was 4.77%.

Which inhibition does the source give for `Cc1ccc2c(c1)C1CN(C)CCC1N2C(=O)c1cccc(S(=O)(=O)N(C)C)c1` (stereo not given) here?
Its inhibition is 1.67%.

Which inhibition does the source give for `COCCOc1ccc(C(F)(F)F)cc1Nc1nc2ccccc2o1` here?
Its inhibition is 11.7%.

Which inhibition does the source give for `COc1cc(/C=N/OCC(=O)Nc2cc(C)on2)ccc1OCc1ccccc1` here?
Its inhibition is 6.49%.

Which inhibition does the source give for `O=[N+]([O-])c1ccc(N2CCCCC2)s1` here?
The inhibition was 48.3%.

Which inhibition does the source give for `CC1CCCN(c2c([N+](=O)[O-])cc(C(=O)O)cc2[N+](=O)[O-])C1` (stereo not given) here?
The inhibition was -5.57%.

For `O=C(Cc1c[nH]c2ccccc12)NCc1ccc2c(c1)OCO2`, which inhibition is on record?
Its inhibition is 8.71%.

With `CCCOc1ccc2c3c(c(=O)oc2c1OCCC)CCCC3` as the compound, how does the inhibition read?
The inhibition was 30.6%.

Which inhibition does the source give for `CCOc1c(OC)ccc2c3c(c(=O)oc12)CCCC3` here?
The inhibition was 12.9%.

With `Cc1cc(CNC(=S)Nc2ccc(Br)cc2Cl)nn1C` as the compound, how does the inhibition read?
Its inhibition is 9.6%.

For `COc1ccc(N=Cc2c(O)n(-c3cccc(C)n3)c(=O)c3ccccc23)cc1`, which inhibition is on record?
The inhibition was 16.8%.

With `CCOc1ccc(-n2c(O)c(C=Nc3ccc(N4CCOCC4)cc3)c(=O)[nH]c2=O)cc1` as the compound, how does the inhibition read?
Its inhibition is -4.71%.

Which inhibition does the source give for `CCOc1ccc(N=Cc2c(O)n(Cc3ccccc3)c(=S)[nH]c2=O)cc1` here?
Its inhibition is 72.9%.

With `CCN(CC)c1ccc(N=Cc2c(O)n(-c3ccc(OC)cc3)c(=O)[nH]c2=O)cc1` as the compound, how does the inhibition read?
Its inhibition is -3.8%.

With `Cc1cccc(-n2c(O)c(C=Nc3ccc(O)cc3)c3ccccc3c2=O)n1` as the compound, how does the inhibition read?
Its inhibition is -0.55%.

Which inhibition does the source give for `CCOc1ccccc1-n1c(O)c(C=Nc2ccc(N(CC)CC)cc2)c(=O)[nH]c1=O` here?
The inhibition was -4.16%.

Which inhibition does the source give for `COc1cc(CN=Cc2c(O)n(C(C)(C)C)c(=O)[nH]c2=O)cc(OC)c1` here?
The inhibition was -1.21%.

Which inhibition does the source give for `Cc1ccc(N=Cc2c(O)n(-c3ccc(C)cc3)c(=O)[nH]c2=O)cc1` here?
The inhibition was -7.29%.

Which inhibition does the source give for `O=C(O)c1ccc(CSc2nc3ccc(N4C(=O)C5C6C=CC(C6)C5C4=O)cc3s2)cc1` (stereo not given) here?
The inhibition was -3.36%.

For `CN=C1SC(CC(=O)Nc2ccccc2F)C(=O)N1C` (stereo not given), which inhibition is on record?
The inhibition was -3.74%.

Which inhibition does the source give for `COc1cccc(NC(=S)NNC(=O)c2ccccc2OC(F)F)c1` here?
Its inhibition is -13.3%.

For `COc1ccc(C)cc1N(C(=O)CNC(=O)c1ccco1)C(C(=O)NC1CCCC1)c1cccnc1` (stereo not given), which inhibition is on record?
The inhibition was -8.51%.

For `COc1cccc(-c2nn(-c3ccccc3)cc2CN(C)Cc2ccon2)c1`, which inhibition is on record?
Its inhibition is -3.56%.

With `CN(C)S(=O)(=O)c1ccc2oc(SCC(N)=O)nc2c1` as the compound, how does the inhibition read?
Its inhibition is -16.7%.

Which inhibition does the source give for `CC1=NN(C(=O)COc2ccccc2)C(O)(c2cccnc2)C1` (stereo not given) here?
The inhibition was -1.6%.

With `COc1ccc(CCN(C)CC(O)c2ccccc2)cc1OC` (stereo not given) as the compound, how does the inhibition read?
The inhibition was 1.49%.

For `CCOc1ccc(-n2c(O)c(C=Nc3ccc(NC(C)=O)cc3)c(=O)[nH]c2=O)cc1`, which inhibition is on record?
Its inhibition is 4.04%.

Which inhibition does the source give for `CCOc1ccc(-n2c(O)c(C=Nc3ccc(N(CC)CC)cc3)c(=O)[nH]c2=O)cc1` here?
The inhibition was -0.69%.

With `CC1CCCN(c2nc3c(c(=O)[nH]c(=O)n3C)n2CCSc2ncccn2)C1` (stereo not given) as the compound, how does the inhibition read?
The inhibition was 2.85%.
